# Measurements taken from the supplement of paper PMC9794691.
# What was measured:
# H1975 [1] = experiment: area under confluence curve of compound monotherapy; compare to DMSO control AUC of the same experiment (AUC (confluence x time, arbitrary))
# Method in brief: (§1)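 Adenocarcinoma lines were grown in RPMI 1640 with 10% FBS at 37 °C and 5% CO2, seeded at 20,000–30,000 cells/well in 48-well plates, and treated the next day with test compound alone at one dose: 1 uM or the highest dose giving <50% parental inhibition. Every 3–4 days the wells were washed with PBS and the drug was refreshed, and medium was drug-free from the DTP stage (10–21 days). IncuCyte tracked confluence until wells given only an EGFR inhibitor regrew. Area under the confluence curve was calculated in Prism, taking the median of triplicates where run, and set beside the vehicle value from the same experiment.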
# HCC2279 [2] = experiment: as above; details: DMSO control AUC in same experiment: 14404
# Method in brief: as §1
# HCC2935 [3] = experiment: as above; details: DMSO control AUC in same experiment: 19215
# Method in brief: as §1
# HCC4006 [4] = experiment: as above; details: DMSO control AUC in same experiment: 18415
# Method in brief: as §1
# HCC827 [5] = experiment: as above; details: DMSO control AUC in same experiment: 21320
# Method in brief: as §1
# II-18 [6] = experiment: as above; details: DMSO control AUC in same experiment: 11834
# Method in brief: as §1
# H1975 [7] = experiment: area under confluence curve of osimertinib + compound combination regimen (DTP regrowth); compare to osimertinib-only DTP control AUC of the same experiment (AUC (confluence x time, arbitrary)); details: test compound dose 1000 nM, DMSO control AUC in same experiment: 20657
# Method in brief: (§2)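 EGFR-mutant NSCLC lines went into 48-well plates at 20,000–30,000 cells/well in RPMI 1640 with 10% FBS and were kept at 37 °C, 5% CO2. Cells got either the EGFR inhibitor plus a fixed-dose test compound from the start through the persister stage (10–21 days) and then drug-free medium, or the inhibitor alone followed by the test compound. Medium was changed every 3–4 days until wells given only the inhibitor regrew to confluence. The endpoint was the area under the IncuCyte confluence–time curve, calculated in Prism and reported as the median of triplicates where available.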
# HCC2279 [8] = experiment: as above; details: test compound dose 1000 nM, DMSO control AUC in same experiment: 40085
# Method in brief: as §2
# HCC2935 [9] = experiment: as above; details: test compound dose 1000 nM, DMSO control AUC in same experiment: 15413
# Method in brief: as §2
# HCC4006 [10] = experiment: as above; details: test compound dose 1000 nM, DMSO control AUC in same experiment: 10921
# Method in brief: as §2
# HCC827 [11] = experiment: as above; details: test compound dose 1000 nM, DMSO control AUC in same experiment: 48895
# Method in brief: as §2
# II-18 [12] = experiment: as above; details: test compound dose 1000 nM, DMSO control AUC in same experiment: 7080
# Method in brief: as §2
# [13] = 1000 nM, DMSO control AUC in same experiment: 15857
compound,measurement,setting,value
COc1nn(C)cc1Nc1nccc(-c2c[nH]c3c(NC(=O)[C@@H](C)N4CCN(C)CC4)cccc23)n1,area under confluence curve,H1975 [1]; [13],17600
same,area under confluence curve,HCC2279 [2]; 1000 nM,15500
same,area under confluence curve,HCC2935 [3]; 1000 nM,20800
same,area under confluence curve,HCC4006 [4]; 1000 nM,18600
same,area under confluence curve,HCC827 [5]; 1000 nM,19500
same,area under confluence curve,II-18 [6]; 1000 nM,5850
C[C@@H](Oc1cc(-c2cnn(C3CCNCC3)c2)cnc1N)c1c(Cl)ccc(F)c1Cl [Crizotinib],area under confluence curve,H1975 [1]; [13],9870
same,area under confluence curve,HCC2279 [2]; 1000 nM,13900
same,area under confluence curve,HCC2935 [3]; 1000 nM,19300
same,area under confluence curve,HCC4006 [4]; 1000 nM,16500
same,area under confluence curve,HCC827 [5]; 1000 nM,19500
same,area under confluence curve,II-18 [6]; 1000 nM,6690
CN(C)CCCOc1ccc(-c2ccc3ncc4c(c3c2)n(C2CCOCC2)c(=O)n4C)cn1,area under confluence curve,"H1975 [1]; 300 nM, DMSO control AUC in same experiment: 26223",22300
same,area under confluence curve,HCC2279 [2]; 300 nM,14100
same,area under confluence curve,HCC2935 [3]; 300 nM,21000
same,area under confluence curve,HCC4006 [4]; 300 nM,20100
same,area under confluence curve,HCC827 [5]; 300 nM,20700
same,area under confluence curve,II-18 [6]; 300 nM,12300
Cc1cc(N2C[C@@H](C)N[C@@H](C)C2)ncc1-c1ccc(-c2nc3c(ccn3C)c(=O)[nH]2)cc1 + C=CC(=O)Nc1cc(Nc2nccc(-c3cn(C)c4ccccc34)n2)c(OC)cc1N(C)CCN(C)C [osimertinib],area under confluence curve,"H1975 [7]; dosing schedule: sequential, osimertinib-only DTP control AUC in same experiment: 15943",12600
same,area under confluence curve,"H1975 [7]; dosing schedule: upfront, osimertinib-only DTP control AUC in same experiment: 27804",11600
same,area under confluence curve,"HCC2279 [8]; dosing schedule: sequential, osimertinib-only DTP control AUC in same experiment: 15997",7150
same,area under confluence curve,"HCC2279 [8]; dosing schedule: upfront, osimertinib-only DTP control AUC in same experiment: 28057",4140
same,area under confluence curve,"HCC2935 [9]; dosing schedule: sequential, osimertinib-only DTP control AUC in same experiment: 7139",3770
same,area under confluence curve,"HCC2935 [9]; dosing schedule: upfront, osimertinib-only DTP control AUC in same experiment: 19044",6190
same,area under confluence curve,"HCC4006 [10]; dosing schedule: sequential, osimertinib-only DTP control AUC in same experiment: 14882",6450
same,area under confluence curve,"HCC4006 [10]; dosing schedule: upfront, osimertinib-only DTP control AUC in same experiment: 18913",7770
same,area under confluence curve,"HCC827 [11]; dosing schedule: sequential, osimertinib-only DTP control AUC in same experiment: 18675",2580
same,area under confluence curve,"HCC827 [11]; dosing schedule: upfront, osimertinib-only DTP control AUC in same experiment: 25542",7720
same,area under confluence curve,"II-18 [12]; dosing schedule: sequential, osimertinib-only DTP control AUC in same experiment: 21122",1300
same,area under confluence curve,"II-18 [12]; dosing schedule: upfront, osimertinib-only DTP control AUC in same experiment: 22894",1140
